Inconclusive results are not listed. Activity calls are given as the source filed them. Unless noted, calls follow the shape of the dose curve; as a rule, active = well fitted curve in the direction sought with a large enough effect in the repeat runs; inconclusive = weak or mixed curves; inactive = no such curve, though single readings can be large; an effect the other way counts as inactive or inconclusive.
How the values were obtained:
[1] = Caspase-3/7 induction in HepG2 cells by small molecules, qHTS assay (AID 1346978); also: nearly all actives have a fitted effect of over 15% in size
In short: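 Wild-type HepG2 cells, 2,000/well, settled 5 hr at 37 C and 5% CO2, then compound-treated for 17 hr; caspase-3/7 activity read by luminescent Caspase-Glo 3/7 after 30 min at room temperature.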

[2] = Caspase-3/7 induction in CHO-K1 cells by small molecules, qHTS cell viability counter screen (AID 1346979); also: nearly all actives have a fitted effect of over 35% in size; also: potency is read from the fitted curve at half-maximal effect
In short: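 To flag cytotoxic compounds, treated CHO-K1 wild-type cells were given CellTiter-Fluor at 16hr and read fluorescently after 1hr at 37C; the caspase-3/7 luminescence was measured in these same wells.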

[3] = Caspase-3/7 induction in CHO-K1 cells by small molecules, qHTS assay (AID 1346980); also: nearly all actives have a fitted effect of over 15% in size
In short: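 Wild-type CHO-K1 cells exposed to compounds for 17hr at 37 C, 5% CO2. Caspase-3/7 activity then measured by Caspase-Glo 3/7 luminescence after 30min at room temperature.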

[4] = Caspase-3/7 induction in HepG2 cells by small molecules, qHTS cell viability counter screen (AID 1346981); also: series mostly up to about 92 µM; nearly all actives have a fitted effect of over 30% in size
In short: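 In this quantitative HTS counter screen, compounds delivered in DMSO were left on unmodified HepG2 cells for 16 hr at 37 C. Viability was then determined fluorometrically with CellTiter-Fluor, in parallel with caspase-3/7 induction in the same wells.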

[5] = target: Nuclear receptor subfamily 1 group I member 2 (Homo sapiens) (UniProt O75469); assay: Human pregnane X receptor (PXR) small molecule agonists, qHTS assay (AID 1346982); also: nearly all actives have a fitted effect of over 35% in size; also: potency is read from the fitted curve at half-maximal effect
In short: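 Reporter HepG2 cells expressing PXR-Luc are cultured in charcoal-stripped FBS (5%), treated with compounds for 24 hr at 37 C, and assayed by ONE-Glo luminescence after 30 min at room temperature.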

[6] = target: Nuclear receptor subfamily 1 group I member 2 (Rattus norvegicus) (UniProt Q9R1A7); assay: Rat pregnane X receptor (rPXR) activation by small molecules, qHTS assay (AID 1346983); conditions: rPXR luciferase reporter cells, One-Glo luminescence, 24 h; max activation: stronger effect = higher value; also: nearly all actives have a fitted effect of over 20% in size
In short: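 Cell-based rPXR activation assay: rPXR cells, 2,000 per well, rested 5hr at 37 C, then exposed to compounds in DMSO for 24 hr at 37 C. Luciferase activity read by One-Glo luminescence after 30 min at room temperature.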

[7] = target: Nuclear receptor subfamily 1 group I member 2 (Homo sapiens) (UniProt O75469); assay: CYP3A4 induction through human pregnane X receptor (PXR) by small molecules, qHTS assay (AID 1346984); also: nearly all actives have a fitted effect of over 40% in size; also: potency is read from the fitted curve at half-maximal effect
In short: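 Induction measured in HepG2-based DPX-2 cells co-expressing human PXR and a CYP3A4 promoter-driven luciferase. After a 24-hour compound exposure, cells received CYP3A4 luciferin substrate at 3uM final for 3 hours, and light output was then recorded.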

[8] = target: Nuclear receptor subfamily 1 group I member 2 (Homo sapiens) (UniProt O75469); assay: Human pregnane X receptor (PXR) activation by small molecules, qHTS assay (AID 1346985); also: nearly all actives have a fitted effect of over 40% in size; also: potency is read from the fitted curve at half-maximal effect
In short: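 DPX-2 cells (HepG2 co-transfected with a PXR response element and a CYP3A4-promoter luciferase construct) were seeded at 2,000 per well, rested 5 hr at 37C, then exposed to DMSO-dissolved compounds for 24 hr. Activation was read as luciferase luminescence.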

[9] = target: Acetylcholinesterase (Homo sapiens) (UniProt P22303); assay: Acetylcholinesterase (AChE) small molecule antagonists: colormetric cell-based qHTS assay (AID 1347395; calls by dose curve; also: nearly all actives have a fitted effect of over 30% in size; also: potency is read from the fitted curve at half-maximal effect)
In short: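 Neuroblastoma line SH-SY5Y supplied the enzyme; cells were preincubated with compound for 30 min at 37 C and 5% CO2. Acetylthiocholine with DTNB was then added for 90 min at 37 C, and thiocholine was measured by colour.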

[10] = target: Acetylcholinesterase (Homo sapiens) (UniProt P22303); assay: Acetylcholinesterase (AChE) small molecule antagonists: enzyme-based qHTS assay (AID 1347397; calls by dose curve; also: nearly all actives have a fitted effect of over 55% in size; also: potency is read from the fitted curve at half-maximal effect); conditions: Potency: AChE enzyme activity inhibition
In short: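 In this quantitative HTS, compounds from the Tox21 10K collection were preincubated 30 min at ambient temperature with recombinant human AChE dispensed at 50 mU/mL. Hydrolysis of acetylthiocholine was then followed for 10 min by DTNB colour development.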

[11] = target: Acetylcholinesterase (Homo sapiens) (UniProt P22303); assay: Acetylcholinesterase (AChE) small molecule antagonists: fluorescence cell-based qHTS assay (AID 1347398; calls by dose curve; also: nearly all actives have a fitted effect of over 50% in size; also: potency is read from the fitted curve at half-maximal effect); conditions: Potency: AChE activity
In short: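 Cells (SH-SY5Y) attached overnight, were dosed with compound or DMSO vehicle for 30 min at 37 C, and then incubated 40 min at room temperature with acetylthiocholine and Thiolite Green; green fluorescence indexed AChE activity.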

[12] = target: Acetylcholinesterase (Homo sapiens) (UniProt P22303); assay: Acetylcholinesterase (AChE) small molecule antagonists: enzyme-based qHTS assay with human liver microsomes (AID 1347399; calls by dose curve; also: nearly all actives have a fitted effect of over 60% in size); conditions: Potency: qHTS inhibition
In short: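 Recombinant human AChE (50 mU/mL in the enzyme mix) and human liver microsomes (0.25 mg/mL final) were preincubated with compound and NADPH (0.25 mg/mL final) for 30 min at 37 C. Acetylthiocholine/DTNB was then added; thiocholine was read colorimetrically after 10 min at room temperature.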

[13] = target: Cytochrome P450 2D6 (Homo sapiens) (UniProt P10635); assay: Cytochrome P450 Family 2 Subfamily D Member 6 (CYP2D6) small molecule antagonists: luciferase reporter qHTS assay (AID 1671196); also: nearly all actives have a fitted effect of over 50% in size; also: potency is read from the fitted curve at half-maximal effect
In short: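 Test chemicals meet CYP2D6 plus proluciferin substrate (10 min, RT); NADPH regenerating solution then drives turnover for 1 h. Detection reagent halts the reaction; luminescence measured after 20 min.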

[14] = target: Cytochrome P450 2C19 (Homo sapiens) (UniProt P33261); assay: Cytochrome P450 Family 2 Subfamily C Member 19 (CYP2C19) small molecule antagonists: luciferase reporter qHTS assay (AID 1671197); also: nearly all actives have a fitted effect of over 65% in size; also: potency is read from the fitted curve at half-maximal effect
In short: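 Quantitative high-throughput screen of the Tox21 library using CYP2C19 with proluciferin substrate. Reaction: NADPH regeneration, 37C, 1 h, after 10 min compound preincubation at room temperature. Readout: luminescence.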

[15] = target: Cytochrome P450 2C9 (Homo sapiens) (UniProt P11712); assay: Cytochrome P450 Family 2 Subfamily C Member 9 (CYP2C9) small molecule antagonists: luciferase reporter qHTS assay (AID 1671198); also: nearly all actives have a fitted effect of over 50% in size; also: potency is read from the fitted curve at half-maximal effect
In short: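 P450-Glo proluciferin substrate with CYP2C9 enzyme; 10 min RT preincubation, then NADPH regeneration 1 h at 37C; luciferin detection reagent 20 min RT, luminescence in relative luminescence units.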

[16] = target: Voltage-gated inwardly rectifying potassium channel KCNH2 (Homo sapiens) (UniProt Q12809); assay: Human Ether-a-go-go-Related Gene (hERG) channel small molecule antagonists: fluorescence cell-based qHTS assay (AID 1671200); also: nearly all actives have a fitted effect of over 50% in size; also: potency is read from the fitted curve at half-maximal effect
In short: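 Measured: Tl+ flux via fluorescence (480/540 nm) in hERG-expressing U2OS cells after 1 h dye loading at room temperature.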

[17] = target: Cytochrome P450 1A2 (Homo sapiens) (UniProt P05177); assay: Cytochrome P450 Family 1 Subfamily A Member 2 (CYP1A2) small molecule antagonists: luciferase reporter qHTS assay (AID 1671199); also: nearly all actives have a fitted effect of over 50% in size; also: potency is read from the fitted curve at half-maximal effect
In short: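 Steps: enzyme-substrate mix dispensed; test compounds and furafylline control pinned in; 10 min room temperature; NADPH regeneration solution added, 1 h; reaction stopped with luciferin detection reagent; luminescence read after 20 min.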

[18] = Human pregnane X receptor (PXR) small molecule agonists, qHTS cell viability counter screen (AID 1346977); also: nearly all actives have a fitted effect of over 50% in size
In short: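 Readout is CellTiter-Fluor fluorescence from PXR-Luc HepG2 cells. Plated cells rested 5hr, then were treated with compounds for 24hr at 37C and 5% CO2, with reagent present during the last hour.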

[19] = target: Cytochrome P450 3A4 (Homo sapiens) (UniProt P08684); assay: Cytochrome P450 Family 3 Subfamily A Member 4 (CYP3A4) small molecule antagonists: luciferase reporter qHTS assay (AID 1671201); also: nearly all actives have a fitted effect of over 50% in size; also: potency is read from the fitted curve at half-maximal effect
In short: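 Setup: enzyme-substrate mix, compound pin transfer, 10 min RT. Reaction: NADPH regeneration solution, 1 h RT. Readout: detection reagent stops turnover, luminescence measured after 20 min, expressed in relative luminescence units.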
% is scaled to controls: 0 for no effect and ±100 for the full control effect.

Cytochrome P450 1A2 (Homo sapiens), sequence (P05177 whole entry, looked up): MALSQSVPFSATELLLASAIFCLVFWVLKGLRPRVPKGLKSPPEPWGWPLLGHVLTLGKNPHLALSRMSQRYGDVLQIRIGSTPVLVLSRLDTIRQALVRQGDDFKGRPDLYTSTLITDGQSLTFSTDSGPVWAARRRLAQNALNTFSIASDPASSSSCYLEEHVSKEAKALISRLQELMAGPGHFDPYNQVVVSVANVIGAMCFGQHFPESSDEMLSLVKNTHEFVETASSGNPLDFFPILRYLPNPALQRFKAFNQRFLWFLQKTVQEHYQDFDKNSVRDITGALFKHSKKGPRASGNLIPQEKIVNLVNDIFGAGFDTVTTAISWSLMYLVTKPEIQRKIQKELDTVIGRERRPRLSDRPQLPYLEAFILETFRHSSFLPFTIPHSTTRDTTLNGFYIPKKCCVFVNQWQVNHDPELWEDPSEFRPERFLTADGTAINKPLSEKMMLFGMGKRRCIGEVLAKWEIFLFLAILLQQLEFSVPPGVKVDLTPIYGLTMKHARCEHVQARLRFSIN
Cytochrome P450 2D6 (Homo sapiens), sequence (P10635 whole entry, looked up): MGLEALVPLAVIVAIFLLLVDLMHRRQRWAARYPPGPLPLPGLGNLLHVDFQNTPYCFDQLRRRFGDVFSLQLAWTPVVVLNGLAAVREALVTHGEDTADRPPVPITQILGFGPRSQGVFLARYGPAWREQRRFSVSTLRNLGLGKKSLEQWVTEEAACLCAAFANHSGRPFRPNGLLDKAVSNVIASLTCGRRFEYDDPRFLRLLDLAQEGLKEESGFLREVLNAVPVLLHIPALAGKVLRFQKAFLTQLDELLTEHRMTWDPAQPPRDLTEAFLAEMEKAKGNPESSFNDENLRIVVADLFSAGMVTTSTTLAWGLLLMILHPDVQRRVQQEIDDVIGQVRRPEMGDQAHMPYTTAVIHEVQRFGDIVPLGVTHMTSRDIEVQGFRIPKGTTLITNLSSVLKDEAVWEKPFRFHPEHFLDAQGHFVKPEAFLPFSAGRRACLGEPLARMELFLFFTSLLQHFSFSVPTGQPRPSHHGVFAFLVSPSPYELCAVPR
Acetylcholinesterase (Homo sapiens), sequence (P22303 whole entry, looked up): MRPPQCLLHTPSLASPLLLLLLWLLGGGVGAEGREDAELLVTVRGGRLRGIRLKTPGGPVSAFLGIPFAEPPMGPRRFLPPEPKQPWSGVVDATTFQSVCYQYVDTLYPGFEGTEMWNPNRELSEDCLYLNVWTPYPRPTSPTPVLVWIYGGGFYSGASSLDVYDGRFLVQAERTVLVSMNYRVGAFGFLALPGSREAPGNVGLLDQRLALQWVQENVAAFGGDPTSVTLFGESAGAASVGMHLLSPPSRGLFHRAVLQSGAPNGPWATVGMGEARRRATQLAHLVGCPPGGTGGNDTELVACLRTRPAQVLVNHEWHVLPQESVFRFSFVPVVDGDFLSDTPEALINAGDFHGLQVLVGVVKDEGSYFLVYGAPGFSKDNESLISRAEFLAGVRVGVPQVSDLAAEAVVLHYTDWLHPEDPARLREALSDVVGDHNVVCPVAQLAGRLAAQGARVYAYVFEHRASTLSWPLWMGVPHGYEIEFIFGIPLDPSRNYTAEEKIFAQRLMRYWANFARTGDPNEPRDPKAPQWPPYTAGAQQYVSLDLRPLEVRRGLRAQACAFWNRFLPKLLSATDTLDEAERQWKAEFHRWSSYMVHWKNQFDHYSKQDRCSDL
Voltage-gated inwardly rectifying potassium channel KCNH2 (Homo sapiens), sequence (Q12809 whole entry, looked up): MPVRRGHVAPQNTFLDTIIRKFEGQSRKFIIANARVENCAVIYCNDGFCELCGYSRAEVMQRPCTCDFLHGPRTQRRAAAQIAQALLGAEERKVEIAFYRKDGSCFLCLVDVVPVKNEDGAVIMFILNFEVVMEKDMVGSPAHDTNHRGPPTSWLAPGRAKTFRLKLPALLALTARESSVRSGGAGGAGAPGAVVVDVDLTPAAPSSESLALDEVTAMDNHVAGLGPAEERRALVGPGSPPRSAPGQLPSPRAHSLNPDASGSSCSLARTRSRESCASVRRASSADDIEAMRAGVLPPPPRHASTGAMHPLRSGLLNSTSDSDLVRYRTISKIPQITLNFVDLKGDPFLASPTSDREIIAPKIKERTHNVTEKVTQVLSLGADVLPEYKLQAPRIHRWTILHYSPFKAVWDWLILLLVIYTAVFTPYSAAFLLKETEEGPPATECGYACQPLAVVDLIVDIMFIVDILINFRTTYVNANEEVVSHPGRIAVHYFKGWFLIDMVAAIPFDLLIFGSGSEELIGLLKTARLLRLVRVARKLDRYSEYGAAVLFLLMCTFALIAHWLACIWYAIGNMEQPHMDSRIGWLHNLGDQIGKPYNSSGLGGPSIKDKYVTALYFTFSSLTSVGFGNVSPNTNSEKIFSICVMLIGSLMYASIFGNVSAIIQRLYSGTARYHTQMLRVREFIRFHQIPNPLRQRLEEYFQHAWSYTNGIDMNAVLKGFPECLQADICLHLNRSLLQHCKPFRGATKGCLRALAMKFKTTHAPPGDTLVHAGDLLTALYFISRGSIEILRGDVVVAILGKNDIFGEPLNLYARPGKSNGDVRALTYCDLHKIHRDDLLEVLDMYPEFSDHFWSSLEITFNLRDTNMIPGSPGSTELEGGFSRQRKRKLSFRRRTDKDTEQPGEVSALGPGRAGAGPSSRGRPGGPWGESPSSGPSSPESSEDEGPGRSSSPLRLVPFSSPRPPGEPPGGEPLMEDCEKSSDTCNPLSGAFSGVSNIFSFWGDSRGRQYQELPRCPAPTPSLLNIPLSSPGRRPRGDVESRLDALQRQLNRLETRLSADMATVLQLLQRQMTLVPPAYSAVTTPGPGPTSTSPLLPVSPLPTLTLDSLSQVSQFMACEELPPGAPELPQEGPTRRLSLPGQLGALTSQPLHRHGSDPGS
Nuclear receptor subfamily 1 group I member 2 (Rattus norvegicus), sequence (Q9R1A7 whole entry, looked up): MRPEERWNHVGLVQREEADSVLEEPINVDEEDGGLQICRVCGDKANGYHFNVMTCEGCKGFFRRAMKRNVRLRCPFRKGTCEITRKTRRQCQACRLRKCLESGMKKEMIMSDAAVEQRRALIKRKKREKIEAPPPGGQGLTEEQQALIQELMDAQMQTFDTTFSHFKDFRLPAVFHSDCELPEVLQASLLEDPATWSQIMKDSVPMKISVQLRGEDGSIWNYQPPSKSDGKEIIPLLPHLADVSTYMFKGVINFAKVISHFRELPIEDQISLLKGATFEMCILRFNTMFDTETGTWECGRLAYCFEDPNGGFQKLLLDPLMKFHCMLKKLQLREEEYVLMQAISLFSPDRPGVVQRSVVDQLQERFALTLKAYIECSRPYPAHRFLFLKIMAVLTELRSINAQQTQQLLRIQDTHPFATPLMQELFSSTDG
Cytochrome P450 2C19 (Homo sapiens), sequence (P33261 whole entry, looked up): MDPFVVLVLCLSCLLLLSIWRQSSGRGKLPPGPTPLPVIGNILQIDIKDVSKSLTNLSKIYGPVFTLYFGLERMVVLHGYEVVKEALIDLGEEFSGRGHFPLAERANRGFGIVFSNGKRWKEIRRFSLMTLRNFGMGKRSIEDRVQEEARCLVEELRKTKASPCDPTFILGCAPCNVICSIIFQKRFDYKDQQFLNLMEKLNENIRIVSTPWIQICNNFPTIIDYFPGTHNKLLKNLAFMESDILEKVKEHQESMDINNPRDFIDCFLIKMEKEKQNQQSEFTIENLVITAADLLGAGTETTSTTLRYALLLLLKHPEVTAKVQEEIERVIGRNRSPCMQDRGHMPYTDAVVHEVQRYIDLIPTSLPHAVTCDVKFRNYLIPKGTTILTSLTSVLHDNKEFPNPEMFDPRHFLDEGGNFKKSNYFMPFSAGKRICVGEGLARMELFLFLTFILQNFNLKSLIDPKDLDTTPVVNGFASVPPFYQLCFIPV
Nuclear receptor subfamily 1 group I member 2 (Homo sapiens), sequence (O75469 whole entry, looked up): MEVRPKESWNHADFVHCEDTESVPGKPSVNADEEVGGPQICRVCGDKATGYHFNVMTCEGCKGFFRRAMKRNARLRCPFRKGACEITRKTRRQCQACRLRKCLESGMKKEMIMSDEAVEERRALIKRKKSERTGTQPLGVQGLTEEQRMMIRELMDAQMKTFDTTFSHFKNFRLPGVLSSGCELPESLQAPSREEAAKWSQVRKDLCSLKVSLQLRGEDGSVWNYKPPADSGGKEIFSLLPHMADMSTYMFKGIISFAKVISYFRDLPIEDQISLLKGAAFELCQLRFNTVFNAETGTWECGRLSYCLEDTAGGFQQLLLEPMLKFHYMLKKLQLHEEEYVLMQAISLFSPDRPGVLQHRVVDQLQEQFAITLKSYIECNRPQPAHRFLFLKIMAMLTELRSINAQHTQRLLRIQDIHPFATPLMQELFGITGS
Cytochrome P450 2C9 (Homo sapiens), sequence (P11712 whole entry, looked up): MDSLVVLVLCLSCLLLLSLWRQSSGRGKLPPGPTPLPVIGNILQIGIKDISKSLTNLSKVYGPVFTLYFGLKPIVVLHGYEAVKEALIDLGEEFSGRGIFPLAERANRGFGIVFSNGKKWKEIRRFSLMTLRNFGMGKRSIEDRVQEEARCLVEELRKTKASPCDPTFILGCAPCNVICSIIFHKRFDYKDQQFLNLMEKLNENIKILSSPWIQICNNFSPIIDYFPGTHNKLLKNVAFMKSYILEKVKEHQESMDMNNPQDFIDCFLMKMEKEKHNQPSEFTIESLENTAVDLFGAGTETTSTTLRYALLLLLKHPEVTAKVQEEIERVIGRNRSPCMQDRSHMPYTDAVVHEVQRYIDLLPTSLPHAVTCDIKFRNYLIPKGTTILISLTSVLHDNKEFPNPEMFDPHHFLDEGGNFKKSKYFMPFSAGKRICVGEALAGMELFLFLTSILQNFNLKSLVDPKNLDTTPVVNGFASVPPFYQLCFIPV

CCN(CC)CCOC(=O)C(C)(c1ccccc1)c1ccccc1
active: Potency [5] 13.3 µM | Potency [7] 7.94 µM | Potency [8] 8.91 µM | Potency [13] 1.55 µM | Potency [14] 3.89 µM | Potency [15] 12.3 µM | Potency [16] 10.7 µM
inactive: Potency [1] | Potency [2] | Potency [3] | Potency [4] | max activation [6] 7.07% | Potency [9] | Potency [10] | Potency [11] | Potency [12]

CN1CCC(O)(c2ccc(F)cc2)C(C(=O)c2ccc(F)cc2)C1 (stereo not drawn)
inactive: Potency [1] | Potency [2] | Potency [3] | Potency [4] | max activation [6] -0.751% | Potency [7] | Potency [8] | Potency [9] | Potency [10] | Potency [11] | Potency [12] | Potency [14] | Potency [15] | Potency [17]
active: Potency [5] 13.3 µM | Potency [13] 17.4 µM

CCOC(=O)NC(=S)Nc1ccccc1NC(=S)NC(=O)OCC
inactive: Potency [18] | Potency [1] | Potency [3] | Potency [4] | Potency [9] | Potency [10] | Potency [11] | Potency [12] | Potency [16]
active: Potency [5] 27.3 µM | Potency [14] 5.03 µM | Potency [17] 31.7 µM

CC1=C(C(=O)Nc2ccccc2)S(=O)(=O)CCO1
active: Potency [2] 61.1 µM
inactive: Potency [1] | Potency [3] | Potency [5] | Potency [9] | Potency [10] | Potency [11] | Potency [12] | Potency [13] | Potency [14] | Potency [16] | Potency [19]

CCN(CC)C(=O)[C@@H]1C=C2c3cccc4[nH]cc(c34)C[C@H]2N(C)C1
inactive: Potency [1] | Potency [3] | Potency [12] | Potency [16]
active: Potency [2] 89.8 µM | Potency [5] 80 µM | Potency [9] 73.8 µM | Potency [10] 104 µM | Potency [11] 58.7 µM | Potency [13] 0.466 µM | Potency [19] 82.8 µM

C=C(C)[C@@H]1CC=C(C=O)CC1
active: Potency [15] 71 µM | Potency [19] 35.6 µM
inactive: Potency [18] | Potency [1] | Potency [3] | Potency [4] | Potency [9] | Potency [10] | Potency [11] | Potency [12] | Potency [13] | Potency [17] | Potency [16]

CC1(C(=O)Nc2ccc(O)c(Cl)c2Cl)CCCCC1
active: Potency [5] 19.3 µM | Potency [13] 71 µM | Potency [14] 11.2 µM | Potency [15] 35.6 µM
inactive: Potency [18] | Potency [1] | Potency [3] | Potency [4] | Potency [9] | Potency [10] | Potency [11] | Potency [12] | Potency [16]

O=C1OC(CCN2CCCCC2)OC1(c1ccccc1)c1ccccc1 (stereo not drawn)
inactive: Potency [18] | Potency [1] | Potency [3] | Potency [4] | Potency [5] | Potency [9] | Potency [10] | Potency [12]
active: Potency [13] 0.871 µM | Potency [14] 38.9 µM | Potency [15] 15.5 µM | Potency [16] 0.848 µM

CCN(CC)c1nc(C)cc(OP(=S)(OC)OC)n1
inactive: Potency [18] | Potency [1] | Potency [3] | Potency [4] | Potency [5] | Potency [10] | Potency [12]
active: Potency [15] 22.4 µM | Potency [17] 1.78 µM | Potency [19] 2.24 µM

CC1COC2(c3ccccc3Cl)c3cc(Cl)ccc3NC(=O)CN12 (stereo not drawn)
inactive: Potency [18] | Potency [1] | Potency [3] | Potency [4] | Potency [9] | Potency [10] | Potency [12]
active: Potency [5] 23.7 µM | Potency [13] 15.5 µM | Potency [14] 4.36 µM | Potency [15] 27.5 µM

COc1ccc2c(c1OC)CN1CCc3cc4c(cc3C1C2)OCO4 (stereo not drawn)
inactive: Potency [18] | Potency [1] | Potency [3] | Potency [4] | Potency [5] | max activation [6] 0.596% | Potency [7] | Potency [8]
active: Potency [9] 8.71 µM | Potency [10] 5.49 µM | Potency [11] 1.38 µM | Potency [13] 0.246 µM | Potency [14] 0.977 µM | Potency [15] 30.9 µM | Potency [17] 15.5 µM

NC(=O)c1cc([N+](=O)[O-])cc([N+](=O)[O-])c1
inactive: Potency [1] | Potency [2] | Potency [3] | Potency [4] | Potency [5] | max activation [6] -0.752% | Potency [7] | Potency [8] | Potency [10] | Potency [11] | Potency [12] | Potency [13] | Potency [15] | Potency [17] | Potency [16] | Potency [19]

CC1(C)COP(Oc2ccccc2)OC1
inactive: Potency [1] | Potency [2] | Potency [3] | Potency [4] | Potency [5] | Potency [9] | Potency [10] | Potency [11] | Potency [12] | Potency [14] | Potency [15] | Potency [16] | Potency [19]

CC(C)(C)NCC(O)c1cc(Cl)c(N)c(Cl)c1 (stereo not drawn)
inactive: Potency [1] | Potency [2] | Potency [3] | Potency [5] | max activation [6] -2.23% | Potency [7] | Potency [8] | Potency [9] | Potency [10] | Potency [11] | Potency [12] | Potency [14] | Potency [15] | Potency [17] | Potency [16] | Potency [19]
active: Potency [13] 15.5 µM

CCC(=O)C(CCN(C)C)(c1ccccc1)c1ccccc1
active: Potency [5] 16.8 µM | Potency [13] 5.49 µM | Potency [14] 11 µM
inactive: Potency [1] | Potency [2] | Potency [3] | Potency [4] | Potency [9] | Potency [10] | Potency [12] | Potency [17]

— PubChem BioAssay (Tox21)
